Results reported in PubChem BioAssay AID624330 (Southern Research Specialized Biocontainment Screening …, 2012).
The campaign covered roughly 340,000 compounds. About 2,100 (0.62%) were called active.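 Rule for the calls: active = first-screen hits whose inhibition reached a set limit at any dose in the follow-up dose series; inconclusive = inhibition above the set first-screen limit but never retested; inactive = the rest.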 Not all results are given here. Measured potencies and affinities stand elsewhere.

Target: Rac GTPase-activating protein 1 (Homo sapiens) (UniProt Q9H0H5)
Sequence (Q9H0H5 whole entry, looked up): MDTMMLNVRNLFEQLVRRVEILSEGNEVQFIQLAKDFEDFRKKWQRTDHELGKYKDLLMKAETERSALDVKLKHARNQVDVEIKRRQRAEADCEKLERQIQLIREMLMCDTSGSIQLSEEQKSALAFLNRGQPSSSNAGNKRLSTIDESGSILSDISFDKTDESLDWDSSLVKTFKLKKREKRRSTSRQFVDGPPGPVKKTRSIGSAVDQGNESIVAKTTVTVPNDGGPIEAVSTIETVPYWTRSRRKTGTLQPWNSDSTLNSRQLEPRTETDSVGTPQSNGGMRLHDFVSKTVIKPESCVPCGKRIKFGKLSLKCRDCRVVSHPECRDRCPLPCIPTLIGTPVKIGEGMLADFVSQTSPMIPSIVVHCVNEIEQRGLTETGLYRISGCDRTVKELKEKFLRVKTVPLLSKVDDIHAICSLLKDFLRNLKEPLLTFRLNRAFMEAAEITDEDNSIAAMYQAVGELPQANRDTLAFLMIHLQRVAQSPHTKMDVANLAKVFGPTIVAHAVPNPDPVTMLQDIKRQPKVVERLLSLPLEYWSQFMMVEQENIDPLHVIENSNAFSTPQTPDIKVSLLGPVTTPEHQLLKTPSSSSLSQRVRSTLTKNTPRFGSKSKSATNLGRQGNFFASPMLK
Assay: blockers of MgcRacGAP-driven Rac1 GTP hydrolysis – biochemical, ADP Hunter fluorescence, primary and confirmatory, confirmation (AID 624330);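 note: fluorescence reports GDP produced by GAP-driven GTP hydrolysis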
Conditions: MgcRacGAP-stimulated Rac1 GTP hydrolysis, at 30 µM, stronger effect = higher value, GST-tagged Rac1 F28L mutant substrate

inhibition, inactive:
C=CCN1C(=O)c2ccc(C(=O)N(C)CC(=O)Nc3ccccc3Cl)cc2C1=O -7.53%
CCOC(=O)c1ccc(NC(=O)c2nc[nH]c2C(=O)NCCCNC(=O)c2[nH]cnc2C(=O)Nc2ccc(C(=O)OCC)cc2)cc1 -0.79%
COc1ccc(N=Cc2c(O)c3ccccc3oc2=O)cc1 10.7%
COC(=O)c1ccccc1NC(=S)NC(=O)COc1ccccc1Cl 2.61%
CCOc1ccc(-n2c(-c3ccco3)n[nH]c2=S)cc1 15.8%
O=C(COC(=O)c1cccs1)NCCc1ccc(F)cc1 4.76%
CC1CC(C)(C)N(C(=O)CN2C(=O)c3ccccc3C2=O)c2ccccc21 (stereo not given) 2.35%
CC1CC(C)(C)N(C(=O)CN2C(=O)CCC2=O)c2ccccc21 (stereo not given) -0.11%
Cc1ccc2c(c1)C(C)CC(C)(C)N2C(=O)NC1CCCCC1 (stereo not given) 3.06%
CN1CCN(CC(=O)N2c3ccccc3C(C)(c3ccccc3)CC2(C)C)CC1 (stereo not given) 10.3%
CCN(CC)C(=O)[C@H]1C[C@H](CC(=O)NCCCN(C)C)C(=O)N2CCc3c([nH]c4ccc(Cl)cc34)[C@]12C 4.62%
O=C(NCc1ccccn1)NC12CC3CC(CC(C3)C1)C2 1.18%
O=C(NCc1ccccn1)C12CC3CC(CC(C3)C1)C2 3.08%
COc1cc(OC)c(OC)cc1/C=C1/C(=O)N=C(N)N1C 0.61%
CC(NC(=O)/C=C/c1ccco1)c1nc2ccccc2n1Cc1ccccc1F (stereo not given) -6.08%
O=c1c(-c2ccco2)[n+]([O-])c2ccccc2n1OCc1ccccc1 2.31%
Cc1c(Cl)cccc1NC(=O)CNCc1ccccc1F 5.19%
O=C(CNCc1ccccc1Cl)Nc1ccccc1N1CCCCC1 28.3%
CCCCn1c(N)c(N(CCOC)C(=O)CSCc2ccc(C)cc2)c(=O)[nH]c1=O 3.5%
Cc1ccc(NC(=O)CN(C)S(=O)(=O)c2cccs2)cc1C 2.54%
CCN=C1S/C(=C\c2sccc2C)C(=O)N1CC 8.79%
CSc1ccccc1C(=O)NCc1ccc2c(c1)OCO2 3.84%
CC(C(=O)Nc1ccc2c(c1)OCO2)N(C)CC(=O)Nc1ccccc1Cl (stereo not given) 6.56%
COc1ccc2c(c1)[nH]c1c(=O)n(/N=C/c3ccc(OC)c(COc4ccccn4)c3)cnc12 6.37%
CC(C)N1C(=O)S/C(=C\c2ccc(-c3ccc(Cl)c(C(=O)O)c3)o2)C1=O 14.4%
CC(C)N1C(=O)S/C(=C/c2ccc(Sc3nc4ccccc4[nH]3)o2)C1=O 12.6%
CCc1nc2ccccc2c(=O)n1NC(=O)c1c(O)c2ccccc2n(CC)c1=O 11.3%
CCn1c(COc2ccc(Cl)cc2)nnc1SCC(=O)Nc1ccc2c(c1)OCCO2 9.81%
COc1ccc(/C=C2\SC(c3ccc(C)cc3)=NC2=O)cc1OC -0.09%
O=C(CN1C(=O)S/C(=C\c2ccc(O)cc2)C1=O)c1ccccc1 2.23%
COc1cc(/C=C2/SC(=S)N(Cc3ccccc3)C2=O)ccc1O 11.1%
COc1ccc(C2=NN(c3ccccc3)C(=O)/C2=C\c2ccc(O)c(OC)c2)cc1 4.88%
COc1ccc(/C=C2\SC(N)=NC2=O)cc1 3.78%
NC1=NC(=O)C(=Cc2ccccc2)S1 -0.93%
COc1ccc(/C=C2/SC(c3ccc(C)cc3)=NC2=O)cc1OC 11.7%
COc1cc(/C=C2\SC(N)=NC2=O)ccc1OCC(=O)Nc1ccccc1C 1.31%
COc1ccc(N2CC(C(=O)Nc3nnc(SCC(=O)N4CCOCC4)s3)CC2=O)cc1 (stereo not given) 10.3%
CCCn1c(SCC(=O)Nc2cc(Cl)ccc2OC)nc(O)cc1=O 4.2%
CCOC(=O)C(CC)Sc1nc2c(c(=O)[nH]c(=O)n2C)n1C/C=C(/C)Cl (stereo not given) 13.4%
CCc1cccc(NC(=O)CSc2nnc(Cc3ccc(OC)cc3)c(=O)[nH]2)c1 6.26%
CC(=O)c1cccc(Nc2cc(C)nc3c(C)cc(C)cc23)c1 11%
CC(=O)Nc1cccc2c1C(=O)N(c1ccccc1C)C2=O 9.72%
Cc1ccnc(NC(=O)Cn2c(=O)oc3ccccc32)c1 6.21%
Cn1cccc1/C=C1\SC(=O)N(c2ccc(O)cc2)C1=O 0.13%
Cc1ccc(NC(=O)CN2C(=O)S/C(=C\c3cccn3C)C2=O)cc1 2.72%
N/C(Cc1cccs1)=N\OC(=O)COc1ccc(Br)cc1 0.69%
CN(CC(=O)NCc1ccc(F)cc1)Cc1cccc(Cl)c1 5.16%
CSc1ccc(CN(C)CC(=O)NCc2ccccc2)cc1 4.61%
COc1ccc(CNC(=O)CN(C)Cc2ccc(SC)cc2)cc1 9.14%
COc1ccc(CNC(=O)CCOc2ccc(C(C)(C)C)cc2)cc1 4.83%
Cc1cccc(NC(=O)C2(C)CC3c4ccccc4C2c2ccccc23)c1C (stereo not given) 4.55%
CC(C)(C)OC(=O)N[C@@H](Cc1ccccc1)C(=O)NCC1CCC(C(=O)N[C@@H](CC(=O)O)C(=O)O)CC1 (stereo not given in full) -2.85%
O=S(=O)(c1ccc(Cl)cc1)N1CCN(C2CCN(Cc3ccccc3)CC2)CC1 2.66%
COc1ccc(S(=O)(=O)N2CCN(Cc3ccccc3)CC2)cc1 5.15%
CCOC(=O)N1CCC(N2CCN(S(=O)(=O)c3ccc(OC)cc3)CC2)CC1 20.1%
CCOC(=O)N1CCC(N2CCN(S(=O)(=O)c3ccc(C)cc3)CC2)CC1 22.2%
COc1ccc(S(=O)(=O)N2CCN(C3CCN(Cc4ccccc4)CC3)CC2)cc1 8.39%
COc1ccccc1N1CCN(C2CCN(S(=O)(=O)c3ccc4ccccc4c3)CC2)CC1 4.9%
COc1ccccc1N1CCN(C2CCN(S(=O)(=O)c3ccc(C)cc3)CC2)CC1 -5.5%
O=S(=O)(c1ccccc1)N1CCN(C2CCN(Cc3ccccc3)CC2)CC1 9.41%
